TEAD-YAP block – TEAD-YAP interaction inhibition | AID 1259422 | 640,000 compounds, 1.4% hits | inhibition, % at 9.12 µM | HEK-TIYL cells, TEAD-Gal4/YAP UAS-luciferase luminescence; in the data active = inhibition above about 32%;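 note: 0% = median of test compound wells and 100% = reference inhibitor wells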
GPR151 ag – activates the human receptor GPR151; Q8TDV0; PathHunter beta-arrestin GPR151 cells, luminescence; activation, % at 11.2 µM; 650,000 compounds, 1% hits; in the data active = activation above about 4.9%;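 note: 0% = median of compound wells and 100% = cells with positive control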
MITF inh – human MITF inhibition, primary screen. O75030. AlphaScreen MITF homodimerization, bead proximity signal. 650,000 compounds, 0.91% hits. AID 1259374. inhibition, % at 2.6 µM; in the data active = inhibition above about 50%;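 note: 0% = vehicle wells with protein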
FBW7 act – activators of human E3 ligase FBW7; 650,000 compounds, 0.13% hits; normalized activity (activation), % at 26.1 µM; AID 1259310; AlphaScreen FBW7–phospho-cyclin E peptide binding, activator screen; in the data active = normalized activity above about 1.9%;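 note: purified mutant Fbw7 with reduced substrate affinity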
GPR151 conf act – confirmation of human GPR151 activators. AID 1508609. shares compounds with GPR151 ag. activation, % at 11.2 µM. GPR151 PathHunter beta-arrestin cells, luminescence, 90 min; % of EA-reagent control over plate median. 6,700 tested, under 10 active;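 active = mean percent activation across replicates above the confirmation screen cutoff of 4.91%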
GPR119 counter – counter-screen for GPR151 activators: effect on human GPR119; shares compounds with GPR151 ag; GPR119 PathHunter beta-arrestin cells, luminescence, 90 min; 0 = compound-well median, 100 = enzyme-acceptor control; activation, % at 11.2 µM; 6,700 compounds, 0.3% hits; AID 1508611;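 active = mean percent activation in the counterscreen above 29.09%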;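 note: counterscreen on off-target GPR119 to flag nonselective hits from the GPR151 activator screen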
The depositor's hits bear a star; · = no result given. An excerpt weighted towards active compounds, which were near 3.4% of everything screened.

SMILES | TEAD-YAP block | GPR151 ag | MITF inh | FBW7 act | GPR151 conf act | GPR119 counter
Cc1cc(C)cc(Oc2c(C(F)(F)F)oc3c(CN4CCCCC4)c(O)ccc3c2=O)c1 | -3 | -2 | 14 | 0 | · | ·
C=CCNC(=S)NNC(=O)COc1ccc2cc(Br)ccc2c1 | -74 | 9.7* | -10 | 0 | 0 | -4
O=S(=O)(c1ccc(Nc2nc3ccccc3n3nnnc23)cc1)N1CCOCC1 | -19 | 5.1* | 4 | 0 | 0 | 0
COc1ccc(CN2CCN(Cc3ccc(F)cc3)CC2)cc1OC | -3 | 1 | 26 | 0 | · | ·
O=C(N=C1N=C2C=CC(Cl)=CN2Cc2ccccc21)c1ccc(Cl)c([N+](=O)[O-])c1 | -16 | 17* | -1 | 0 | 1 | -6
CC(C)n1cnc2c(Nc3ccc4c(c3)OCO4)nc(Nc3ccccc3)nc21 | 5 | 0 | 12 | 0 | · | ·
Cc1cc(CNC2CCN(Cc3ccccc3)CC2)c(C)n1CC(C)C | -2 | 6.8* | 49 | 0 | 1 | 13
O=C1CCCN1CCCNc1nc(NCc2cccnc2)nc2c1ncn2CCN1CCCC1=O | -7 | 6.7* | 15 | 0 | -1 | -15
c1cn2c(-c3ccc4[nH]ccc4c3)cnc2c(Nc2ccc3[nH]ccc3c2)n1 | 0 | 2 | -11 | 0 | · | ·
SCCCCOc1ccc2ccccc2c1 | -1 | 2 | -9 | 0 | · | ·
Cc1ccc(-c2c(Nc3ccccc3F)c(=O)c2=O)cc1C | 49* | 5.8* | 3 | 0 | 0 | 4
CCN(CC)c1nc(NCCN(C(C)C)C(C)C)nc(Nc2cccc(N(C)C)c2)n1 | 3 | 2 | 0 | 0 | · | ·
c1ccc(CNc2nc(-c3ccc(N4CCOCC4)nc3)nc3c2ncn3-c2ccccc2)cc1 | -1 | 5.5* | -6 | 0 | 1 | -1
Cn1c(SCCN2CCN(c3ccc(C(F)(F)F)cc3[N+](=O)[O-])CC2)nnc1-c1ccccc1 | 8 | 0 | 12 | 0 | · | ·
O=C1CC(c2ccc(Cl)cc2)CC2=C1C(c1cc3c(cc1Br)OCO3)Nc1ccccc1N2 (stereo not drawn) | 3 | 9.0* | 3 | 0 | -1 | -3
Cc1[nH]c2ccccc2c1CCNC(=O)/C(=C/c1ccccc1)NC(=O)c1ccco1 | 0 | 6.0* | 0 | 0 | 0 | 10
O=c1c2c3c(sc2nc2c4ccccc4c(Cl)nn12)CCCCC3 | -5 | 0 | -4 | 0 | · | ·
CCCOc1ccc(N2C(=O)C3C(C2=O)C2(C)CC3(C)CC2=O)cc1 (stereo not drawn) | -4 | 7.8* | 11 | 0 | 0 | -11
COc1ccccc1NC(=O)N1CCC(c2nc(-c3cccc(C(F)(F)F)c3)no2)CC1 | -4 | 11* | 5 | 0 | 0 | -10
CCc1nnc(SCC(=O)NCCc2ccc(S(N)(=O)=O)cc2)nc1CC | 7 | 2 | -1 | 0 | · | ·
COc1cc(/C=C2/C(=O)NC(=O)N(c3ccc(Cl)cc3)C2=O)cc(OC)c1O | 4 | 16* | 12 | 0 | 0 | 12
OC1CCN(Cc2ccccc2Cl)CC1 | 5 | 1 | 18 | 0 | · | ·
CC1(C)CC(=O)N(CC(=O)N2CCCCC2)c2ccccc2S1 | -5 | 5.7* | 9 | 1 | -1 | -2
COCc1cc(C)nc(SCC(=O)Nc2cccc3cccnc23)c1C#N | -9 | -1 | 3 | 0 | · | ·
CC(=O)Oc1cc(C(=O)Nc2ccc(F)cc2)cc(C(=O)Nc2ccc(F)cc2)c1 | 18 | 0 | 15 | 0 | · | ·
O=C(O)CCC(=O)Nc1ccc(Cl)c(C(=O)O)c1 | 9 | -1 | 6 | 0 | · | ·
CN1C(=O)S/C(=C/c2ccc(OCc3cccc(C(=O)O)c3)cc2)C1=O | -30 | 2 | 11 | 1 | · | ·
CC(=O)Nc1cccc(N=Cc2cc([N+](=O)[O-])cc(C)c2O)c1 | -26 | 7.4* | 4 | 0 | -1 | 3
Oc1ccccc1/C=N\Nc1nc2ccccc2[nH]1 | -28 | 0 | 16 | -1 | · | ·
Cc1cc(C)c2cc(CNCCO)c(Cl)nc2c1 | 3 | 0 | 5 | 0 | · | ·

Screens deposited in PubChem by The Scripps Research Institute Molecular Screening Center.
